HCV inh: qHTS Assay for Inhibitors of Hepatitis C Virus (HCV). Huh7.5.1 HCVcc-Cre infection, luciferase reporter, 44 h. Potency, µM (series often up to 41.8 µM), hits mostly inhibitors. 340,000 compounds, 3.4% hits
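Reporter virus HCVcc-Cre (~0.5 moi) infects cells exposed to compound; seeding density 1,000 cells/well with 4 h settling beforehand. Luminescence, 15 sec read, taken 44 h post-infection following a 15 min RT substrate incubation.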
Pf growth 96h: Primary qHTS for delayed death inhibitors of the malarial parasite plastid, 96 hour incubation; P. falciparum luciferase reporter growth, 96 h; Potency, µM (highest dose often 28.7 µM), most hits filed as inhibitors; 320,000 compounds, 6.9% hits; AID 504834, 2011
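Parasite growth measured via integrated firefly luciferase reporter in P. falciparum. Infected erythrocytes at 2% hematocrit, 0.05% parasitemia final were treated 96 hours at 37 C under 5% CO2, and luminescence was read.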
Pf growth 48h: Primary qHTS for delayed death inhibitors of the malarial parasite plastid, 48 hour incubation. P. falciparum luciferase growth in erythrocytes, 48 h. Potency, µM (doses to about 28.7 µM), actives largely listed as inhibitors. 310,000 compounds, 5.9% hits
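Firefly luciferase activity from engineered P. falciparum reports growth; inhibitors lower the luminescent signal. Cultures contained 2% hematocrit erythrocytes at 0.1% final parasitemia.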
HCMV antiviral: qHTS Assay for inhibitors of the human cytomegalovirus (HCMV); HFF cells, HCMV-luciferase reporter, 72 h; active compounds read low; activity change, negative = inhibition, % at 57.5 µM; 410,000 compounds, 4.5% hits; AID 1259415, 2018; in the data active = activity change below about -60%; inconclusive = no clear call, values can overlap the other calls; inactive = above about -39%
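Luciferase read-out from HCMV-luciferase-infected HFFs (MOI 1 PFU/cell) 72 h post infection at 37C; compounds added after 16 h cell attachment; activity normalized between buffer-only basal and Salinomycin (10uM) inhibitor controls.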
Numbers stand for hits; . = inactive; ? = inconclusive; / = no result given; ! = a repeat was not active; [ ] = another dose, or the depositor's remark. Sampled rows, rich in hits. Any-hit rate of the full collection: about 13%. Unless noted, calls come from the whole dose curve; as a rule, active = well fitted inhibition curve with a large enough effect; inconclusive = small, poorly fitted or top-dose-only effect, or another doubt; inactive = no such curve, though single readings can be large or run the other way.

SMILES	HCV inh	Pf growth 96h	Pf growth 48h	HCMV antiviral
CC(c1ncncc1F)[C@](O)(Cn1cncn1)c1ccc(F)cc1F (some centres not stated)	/	?	.	/
O=C(Nc1ccc2nc(-c3ccccc3)[nH]c2c1)c1ccco1	?	.	?	-67
CCOc1ccc(-c2nc(N)ncc2Oc2cccc(OC)c2)c(O)c1	13µM	?	/	.
Cc1ccc(C)c(NC(=O)C(Sc2ncnc3ccccc23)c2ccccc2)c1 (configuration not stated)	?	.	.	/
COc1ccc(-c2cnnc(N/N=C/c3ccc(O)c(OC)c3)n2)cc1	?	5.2µM	.	?
COc1ccccc1CNc1nc2c(S(=O)(=O)c3ccc(C)c(C)c3)nnn2c2ccc(Cl)cc12	/	/	/	.
CCOC(=O)C1=C(N)Oc2cc(O)ccc2C1c1ccc([N+](=O)[O-])cc1 (configuration not stated)	.	?	9.3µM	.
CC(C)(C)OC(=O)N1CCc2nc(N3CCN(c4ncccn4)CC3)ncc2C1	/	/	/	.
CCOc1ccc(CCNC(=O)Cn2nnc(-c3ccc(C(F)(F)F)cc3)n2)cc1OCC	/	/	/	.
COc1ccc(N(C)S(=O)(=O)c2cccc(C(=O)Nc3ccc4c(c3)OCCO4)c2)cc1	10µM	?	?	.
C=CCn1c(CCNC(=O)c2cccs2)nnc1SCC(=O)c1ccc(Br)cc1	.	?	/	.
Cc1cccc(C)c1OCC(O)CN(Cc1ccccc1O)C1CCCCC1 (configuration not stated)	?	0.26µM	0.26µM	-69
COc1ccc(OCC(O)Cn2c(NCCO)nc3c2c(=O)n(C)c(=O)n3C)cc1 (configuration not stated)	/	/	/	.
Cc1ccc(OCC(=O)NC2CCS(=O)(=O)C2)c(C)c1 (configuration not stated)	.	5.9µM	.	.
NC(=O)c1c(NC(=O)CN2CCCC2)sc2c1CCCC2	?	12µM	.	.
CCOC(=O)Cn1c2ccccc2c2nc3ccccc3nc21	.	.	.	.
Cc1ccc(N2CC(NC(=O)c3ccc4c(c3)OCO4)CC2=O)cc1 (configuration not stated)	/	/	/	.
COc1ccc(OC)c(CC(=O)Nc2cc(S(=O)(=O)N3CCCCC3)ccc2C)c1	?	?	?	.
COc1ccc(CN(C(=O)CN2C(=O)C(C)Oc3ccccc32)C2CCCC2)c(OC)c1 (configuration not stated)	.	8.3µM	4.7µM	.
Fc1ccc(Nc2nc3ccccc3c3nncn23)c(Cl)c1	/	/	/	.
CC(=O)Nc1ccc(S(=O)(=O)NCCOc2ccc(Cl)cc2C)cc1	.	.	.	-74
COc1ccc(-c2cc(C(=O)Nc3c(C(=O)c4ccc(C)cc4)oc4ccccc34)no2)cc1	/	/	/	.
O=[N+]([O-])c1ccc(/C([O-])=C(/C(=S)NCc2ccco2)[n+]2ccccc2)cc1	.	.	.	-61
COc1ccc(-c2[nH]ncc2C(=O)NCc2ccc(F)cc2)cc1	/	/	/	.
Cc1ccc(-c2csc3ncnc(SCC(N)=O)c23)cc1	?	.	.	.
SMILES	HCV inh	Pf growth 96h	Pf growth 48h	HCMV antiviral
C=C1C(=O)C23C(O)C1CCC2C12CCCC(C)(COC(C)=O)C1C(O)C3(O)OC2 (configuration not stated)	3.5µM	/	/	.
Clc1ccc(-c2csc(=Nc3cccnc3)n2CCCn2ccnc2)cc1Cl	11µM	4.7µM	12µM	-94
CCOc1ccc(CCNC(=O)Cn2ncc3c([nH]c4ccccc43)c2=O)cc1OCC	/	/	/	.
COc1ccc(NC(=O)CSc2ccc(-c3sc(C)nc3C)nn2)cc1	?	13µM	.	.
CCCC(=O)c1cc(F)c(N2CCN(S(=O)(=O)c3ccccc3)CC2)cc1C	?	.	?	.
Cc1c(CC(=O)NCCc2ccccc2F)c(=O)oc2c(C)c3occ(C(C)(C)C)c3cc12	/	/	/	-78
Cc1cc(/C=C2\SC(=S)NC2=O)c(C)n1-c1ccc(O)cc1	.	.	9.28µM	.
COc1ccc(C2CC(=O)C(C=NCCN3CCNCC3)=C(O)C2)cc1OC (configuration not stated)	/	13µM	.	/
COc1ccc(NC(=O)C(NC(=O)/C=C\c2ccc3c(c2)OCO3)c2ccc(C)cc2)cc1 (configuration not stated)	/	/	/	.
O=C1c2ccccc2C(=O)c2c1ncn2-c1ccccc1	?	.	4.7µM	-68
O=C(N/N=C/c1cccs1)c1ccccn1	.	.	.	.
C/C(=N\NC(=O)c1ccc(C)cc1)c1c(C)[nH]n(-c2ccccc2)c1=O	.	15µM	.	-92
CCN(CC)c1ccc(NC(=O)COc2ccc(-n3cnnn3)cc2)cc1	22.4µM	/	/	.
CCCC(=O)Nc1ccccc1Sc1ncnc2scc(-c3ccccc3)c12	.	.	4.7µM	.
Oc1ccc(CCNc2ncnc3ccc(Cl)cc23)cc1	3.16µM	.	.	-98.0
CSc1ccc(/C=C/c2cc(=O)c3ccccc3[nH]2)cc1	?	.	1.9µM	.
CC1=NN(C(N)=S)C(=O)C1N=Nc1ccc(C)cc1C (configuration not stated)	/	8.28µM	/	.
CC(NC(=O)CSc1nc2c(c(C(F)(F)F)n1)CCc1ccccc1-2)c1ccccc1 (configuration not stated)	13µM	.	7.4µM	?
CCOc1ccc(NCc2cccn2-c2nnc(N3CCC(C(=O)NCCCN4CC(C)CC(C)C4)CC3)s2)cc1 (configuration not stated)	?	.	?	-85.3
CCOC(=O)[C@]12CCCC=C1N(Cc1ccccc1)C(=O)[C@H](CC(=O)NCc1ccc(OC)c(OC)c1)C2	/	/	/	.
COc1cc(OC)c(OC)cc1CN1CCc2nc(N3CCN(c4ccccc4F)CC3)ncc2C1	/	/	/	.
Cc1ccc(Nc2cc(C)nc(NCc3ccccc3)n2)cc1	10µM	.	0.66µM	-83
CCOc1ccc(-c2nnc(SCC(=O)Nc3cc(C)ccc3OC)o2)cc1	/	/	/	.
COc1ccc(CN(C)S(=O)(=O)c2nnc(NC(=O)C(C)C)s2)cc1OC	/	/	/	.
COc1ccc(CN(Cc2ccco2)C(=O)c2ccccc2F)cc1	/	/	/	.
SMILES	HCV inh	Pf growth 96h	Pf growth 48h	HCMV antiviral
COc1cc(OC)c(-c2nn3c(-c4ccco4)nnc3s2)cc1OC	.	.	10µM	?
C/C1=C\[C@@H](C)C/C=C/[C@H]2[C@@H]3O[C@]3(C)[C@@H](C)[C@H]3[C@H](Cc4c[nH]c5ccccc45)NC(=O)[C@]32C(=O)/C=C/C(=O)[C@@H]1O	.	.	0.29µM	/
COc1cc(-c2nc(C(=O)NCC3CCCO3)cc3c2[nH]c2ccccc23)cc(OC)c1OC (configuration not stated)	3.55µM	6.57µM	?	.
CCCCCCN1C2=NCCN2c2ccccc21	?	/	14.7µM	.
Cc1c(-n2c(SCC(C)C)nc3ccccc3c2=O)c(=O)n(-c2ccccc2)n1C	.	?	?	-64
CCOC(=O)CSc1nc2ccsc2c(=O)[nH]1	.	.	.	.
C=C1[C@@H](C)CN[C@@H]1CCO	/	/	/	.
CC(C)(C)NNC(=S)Nc1cccc(C(F)(F)F)c1	?	?	.	.

Screening data (PubChem)
